Results taken from PubChem BioAssay.
Active and inactive are the calls of the source. Unless noted, the rule behind the calls is not given here.

What was measured:
[1] = system: Wnt5a (protein binding on small-molecule microarray); test: small molecules binding Wnt5a protein – biophysical, small-molecule microarray, 635/667 nm fluorescence, primary screen (AID 1142); conditions: 635 nm fluorescence, higher = more signal;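 note: fluorescence read at 667 nm with signal to noise per printed feature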
[2] = ATP-based viability of Huh7 replicon cells – cell-based, CellTiter-Glo luminescence, basal, 48 h, cytotoxicity control for HCV replication inhibitor project, primary screen (AID 1143); conditions: higher = more signal, called active from +8 up or from −8 down;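 note: Huh7 hepatoma cells carrying a hepatitis C replication reporter with no stimulus; test concentration not given here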
[3] = Pseudomonas biofilm growth suppression – PAO1 strain, BacTiter-Glo luminescence, LB-PBS, primary screen (AID 1144); conditions: P. aeruginosa PAO1 biofilm, 12 h, higher = more signal
[4] = basal CRE-LacZ reporter activity in PC12 – cell-based, unstimulated, primary screen (AID 1145); conditions: no forskolin, luminescence, 4.5 h, higher = more signal, called active from +8 up or from −8 down
[5] = forskolin-driven CRE-LacZ activity in PC12 – cell-based, CRE-LacZ reporter, forskolin-stimulated, primary screen (AID 1146); conditions: luminescence, 4.5 h, higher = more signal, called active from +8 up or from −8 down;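 note: PC12 cells with 6xCRE LacZ reporter stimulated by forskolin 10 µM; beta-galactosidase reporter signal reflecting CREB driven transcription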
[6] = target: Streptavidin (Streptomyces avidinii) (UniProt P22629); test: compounds binding control protein streptavidin – biophysical, small-molecule microarray, 635/667 nm fluorescence, artefact control for SMM compound annotation, primary screen (AID 1147); conditions: higher = more signal;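 note: signal reflects streptavidin binding to arrayed compounds as a control protein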
Sequence of Streptavidin (Streptomyces avidinii) (P22629 whole entry, looked up): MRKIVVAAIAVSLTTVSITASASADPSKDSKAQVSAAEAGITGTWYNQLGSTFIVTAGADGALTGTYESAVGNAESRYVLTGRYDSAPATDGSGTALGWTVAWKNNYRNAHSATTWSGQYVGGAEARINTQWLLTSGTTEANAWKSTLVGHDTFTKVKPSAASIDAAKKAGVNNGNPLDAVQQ

[7] = probe aInhba binding on compound microarray – biochemical, small-molecule microarray, 635/667 nm fluorescence, primary screen (AID 1148); conditions: higher = more signal;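 note: score merges 667nm spot fluorescence with signal-to-noise for antibody binding to printed compounds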
Torsin-1A (Homo sapiens) [8] = target: Torsin-1A (Homo sapiens) (UniProt O14656); test: TOR1A wild-type binding on microarray – cell lysate, small-molecule microarray, lysate, 635/667 nm, primary screen (AID 1149); conditions: COS7 hTOR1A-WT lysate, 635 nm fluorescence, higher = more signal
Sequence of Torsin-1A (Homo sapiens) (O14656 whole entry, looked up): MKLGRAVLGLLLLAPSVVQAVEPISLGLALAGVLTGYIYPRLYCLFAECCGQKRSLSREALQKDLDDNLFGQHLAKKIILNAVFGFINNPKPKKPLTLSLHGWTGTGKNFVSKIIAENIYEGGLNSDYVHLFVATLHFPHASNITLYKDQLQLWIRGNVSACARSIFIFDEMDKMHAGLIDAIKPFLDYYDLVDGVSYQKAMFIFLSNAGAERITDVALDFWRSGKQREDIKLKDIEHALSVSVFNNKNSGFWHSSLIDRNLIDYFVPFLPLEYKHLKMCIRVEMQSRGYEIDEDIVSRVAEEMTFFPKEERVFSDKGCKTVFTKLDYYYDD

Torsin-1A (Homo sapiens) [9] = target: Torsin-1A (Homo sapiens) (UniProt O14656); test: torsin A mutant lysate binding on microarrays – cell lysate, small-molecule microarray, COS7 lysate, 635/667 nm fluorescence, primary screen (AID 1150); conditions: COS7 hTOR1A mutant lysate, 635 nm fluorescence, higher = more signal;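 note: score pools 667 nm emission and signal to noise measuring lysate protein binding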
[10] = system: Sonic hedgehog protein (Shh); test: Sonic hedgehog microarray binding compounds – biochemical, small-molecule microarray, 635/667 nm fluorescence, primary screen (AID 1151); conditions: 635 nm fluorescence, higher = more signal;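 note: Shh protein binding to compounds spotted on small-molecule microarray slides; score combines spot fluorescence intensity with signal-to-noise across triplicate slides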
[11] = optical density shifts of acrAB sulA E. coli – strain DRC41, OD650, 48 h, E. coli filamentation inducer project, primary screen (AID 1152); conditions: higher = more signal, called active from +8 up or from −8 down;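 note: E. coli MC1000 strain DRC41 lacking acrAB efflux pump and sulA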
[12] = probe aLefty1 binding on compound microarray – biochemical, small-molecule microarray, 635/667 nm fluorescence, primary screen (AID 1153); conditions: higher = more signal;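 note: score merges spot fluorescence with signal-to-noise ratio from the scanned slide images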
[13] = plasmodial surface anion channel blockers, osmotic lysis – cell-based, P. falciparum Indochina, OD700, 1 h, primary screen (AID 1154); conditions: P. falciparum Indochina infected RBC osmotic lysis, higher = more signal, called active from +8 up or from −8 down
[14] = plasmodial surface anion channel blockers, osmotic lysis – cell-based, P. falciparum Indochina, OD700, 2 h, primary screen (AID 1155);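 note: lysis reports solute entry through the parasite surface anion channel PSAC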; conditions: P. falciparum Indochina infected erythrocytes, higher = more signal, called active from +8 up or from −8 down
[15] = changes in parasitized red cell lysis, either direction – P. falciparum Indochina, OD700, 3 h, PSAC antagonist project, primary screen (AID 1156); conditions: P. falciparum-infected erythrocytes, osmotic lysis, higher = more signal, called active from +8 up or from −8 down
[16] = plasmodial surface anion channel blockers, osmotic lysis – cell-based, P. falciparum Indochina, OD700, 18 h, primary screen (AID 1157); conditions: P. falciparum Indochina infected erythrocytes, osmotic lysis OD700, 18 h; higher = more signal, called active from +8 up or from −8 down
[17] = S6 kinase pathway phospho-S6 level changes – cell-based, A549, cytoblot, luminescence, serum-stimulated, primary screen (AID 1158); conditions: 5 h, higher = more signal;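 note: serum-stimulated A549 lung adenocarcinoma cells; signal is phosphorylated S6 detected by cytoblot immunostaining with HRP secondary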
[18] = target: NADPH oxidase 2 (Homo sapiens) (UniProt P04839); test: compounds shifting NOX2 Amplex Red fluorescence – cell-based, HEK293-NOX2, PMA-stimulated, NOX inhibitor project, primary screen (AID 1159); conditions: 45 min, higher = more signal, called active from +8 up or from −8 down; note: test concentration not given here
Sequence of NADPH oxidase 2 (Homo sapiens) (P04839 whole entry, looked up): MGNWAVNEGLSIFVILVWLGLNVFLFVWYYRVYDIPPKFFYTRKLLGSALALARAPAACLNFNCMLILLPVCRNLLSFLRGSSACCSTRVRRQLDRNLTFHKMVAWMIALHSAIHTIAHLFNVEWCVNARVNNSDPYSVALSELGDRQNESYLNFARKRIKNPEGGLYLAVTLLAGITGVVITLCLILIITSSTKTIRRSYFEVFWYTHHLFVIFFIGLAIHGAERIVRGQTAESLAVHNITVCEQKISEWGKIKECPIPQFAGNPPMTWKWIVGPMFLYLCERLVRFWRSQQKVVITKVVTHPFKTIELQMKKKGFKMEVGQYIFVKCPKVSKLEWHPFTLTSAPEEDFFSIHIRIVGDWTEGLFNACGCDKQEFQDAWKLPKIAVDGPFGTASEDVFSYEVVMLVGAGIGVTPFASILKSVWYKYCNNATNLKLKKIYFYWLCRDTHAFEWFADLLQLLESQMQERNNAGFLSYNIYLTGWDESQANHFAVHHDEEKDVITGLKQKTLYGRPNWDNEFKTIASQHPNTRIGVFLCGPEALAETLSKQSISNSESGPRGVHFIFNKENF

[19] = target: NADPH oxidase 4 (Homo sapiens) (UniProt Q9NPH5); test: compounds shifting NOX4 Amplex Red fluorescence – cell-based, HEK293-NOX4, tetracycline-induced, NOX inhibitor project, primary screen (AID 1160); conditions: HEK293-NOX4, Amplex Red H2O2 fluorescence, 45 min; higher = more signal, called active from +8 up or from −8 down
Sequence of NADPH oxidase 4 (Homo sapiens) (Q9NPH5 whole entry, looked up): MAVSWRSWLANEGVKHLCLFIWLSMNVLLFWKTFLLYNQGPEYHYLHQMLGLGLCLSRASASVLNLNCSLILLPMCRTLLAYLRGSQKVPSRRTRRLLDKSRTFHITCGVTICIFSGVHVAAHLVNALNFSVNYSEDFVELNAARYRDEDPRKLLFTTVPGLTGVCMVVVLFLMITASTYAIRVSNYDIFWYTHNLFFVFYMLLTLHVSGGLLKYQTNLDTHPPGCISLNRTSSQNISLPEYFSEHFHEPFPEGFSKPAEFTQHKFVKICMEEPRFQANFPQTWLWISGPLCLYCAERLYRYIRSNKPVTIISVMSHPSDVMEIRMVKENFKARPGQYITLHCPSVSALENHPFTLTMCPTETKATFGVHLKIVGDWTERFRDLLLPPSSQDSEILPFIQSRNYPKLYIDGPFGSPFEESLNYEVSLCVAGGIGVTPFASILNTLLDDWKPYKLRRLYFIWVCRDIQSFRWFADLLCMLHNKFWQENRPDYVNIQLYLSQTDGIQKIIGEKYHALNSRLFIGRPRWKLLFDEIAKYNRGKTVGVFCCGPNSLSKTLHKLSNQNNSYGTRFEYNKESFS

[20] = target: NADPH oxidase 5 (Homo sapiens) (UniProt Q96PH1); test: compounds shifting NOX5 Amplex Red fluorescence – cell-based, HEK293-NOX5, NOX inhibitor project, primary screen (AID 1161); conditions: HEK293-NOX5, ionomycin, 45 min, higher = more signal
Sequence of NADPH oxidase 5 (Homo sapiens) (Q96PH1 whole entry, looked up): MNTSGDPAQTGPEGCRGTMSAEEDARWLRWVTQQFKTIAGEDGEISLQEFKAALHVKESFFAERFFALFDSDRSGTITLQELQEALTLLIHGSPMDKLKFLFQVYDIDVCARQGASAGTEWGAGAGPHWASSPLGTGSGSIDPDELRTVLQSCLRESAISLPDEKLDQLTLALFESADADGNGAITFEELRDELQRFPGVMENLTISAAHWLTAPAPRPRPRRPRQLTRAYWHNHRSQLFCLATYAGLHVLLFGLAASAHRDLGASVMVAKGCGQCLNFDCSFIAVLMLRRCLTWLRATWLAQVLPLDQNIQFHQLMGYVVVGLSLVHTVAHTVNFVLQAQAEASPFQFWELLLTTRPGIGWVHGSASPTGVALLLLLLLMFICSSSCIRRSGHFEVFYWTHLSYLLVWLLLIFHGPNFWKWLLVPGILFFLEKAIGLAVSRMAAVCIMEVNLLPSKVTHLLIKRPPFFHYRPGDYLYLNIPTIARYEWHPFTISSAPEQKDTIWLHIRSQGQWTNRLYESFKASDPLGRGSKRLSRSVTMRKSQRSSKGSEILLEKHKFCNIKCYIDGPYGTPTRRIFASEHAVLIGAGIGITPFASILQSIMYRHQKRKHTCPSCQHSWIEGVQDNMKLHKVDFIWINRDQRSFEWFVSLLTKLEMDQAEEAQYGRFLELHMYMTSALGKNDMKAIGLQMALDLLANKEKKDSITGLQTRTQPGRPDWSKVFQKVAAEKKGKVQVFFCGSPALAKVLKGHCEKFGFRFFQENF

SMILES | composite z-score [1] | z-score [2] | z-score [3] | z-score [4] | z-score [5] | composite z-score [6] | composite z-score [7] | composite z-score (Torsin-1A (Homo sapiens) [8]) | composite z-score (Torsin-1A (Homo sapiens) [9]) | composite z-score [10] | z-score [11] | composite z-score [12] | z-score [13] | z-score [14] | z-score [15] | z-score [16] | z-score [17] | z-score [18] | z-score [19] | z-score [20]
COc1ccc([Si](C)(C)[C@H]2[C@H](CCO)O[C@@]3(C(=O)N(Cc4ccccc4)c4ccc(N5C(=O)COc6ccccc65)cc43)[C@@H]2C)cc1 | 0.19 | -6.69 (inactive) | -0.539 (inactive) | -0.258 (inactive) | -0.81 (inactive) | 0.0375 | 0.189 | -0.503 | 0.105 | 1.92 | 0.592 (inactive) | 0.167 | 5.33 (inactive) | 2.16 (inactive) | 1.3 (inactive) | 1.65 (inactive) | 2.08 | -1.74 (inactive) | 1.53 (inactive) | 0.595
C=CCOC(=O)[C@H]1[C@@H]2C(=O)O[C@@H](c3ccccc3)[C@@H](c3ccccc3)N2[C@@H](c2ccc(OCCOC(=O)[C@H]3C[C@H]4C(=O)N[C@@H](CCCC[N+](C)(C)C)C(=O)N4[C@H]3c3ccc(O)cc3)cc2)[C@]12C(=O)Nc1ccccc12 | 0.0385 | -0.236 (inactive) | -0.968 (inactive) | -1.62 (inactive) | -1.06 (inactive) | -0.22 | -0.258 | 0.475 | 0.846 | 1.18 | 0.0787 (inactive) | 0.206 | -2.12 (inactive) | -1.12 (inactive) | 0.857 (inactive) | -1.95 (inactive) | -0.327 | 2.39 (inactive) | 0.928 (inactive) | 0.96
CO[C@H]1O[C@H](CO)[C@@H](OC(=O)Nc2ccccc2-c2ccccc2)[C@H](OC(=O)Nc2ccccc2-c2ccccc2)[C@H]1OC(=O)Nc1ccccc1-c1ccccc1 | 0.764 | -3.73 (inactive) | -0.587 (inactive) | 1.65 (inactive) | -0.823 (inactive) | 0.244 | 0.243 | 0.93 | 0.885 | 1.61 | 0.236 (inactive) | 0.427 | 3.93 (inactive) | 1.27 (inactive) | -0.623 (inactive) | 1.16 (inactive) | 0.311 | 1.26 (inactive) | -0.874 (inactive) | -0.439
C[C@H]1C2[C@H](Cc3ccccc3)NC(=O)[C@]23C(=O)N[C@H](Cc2ccccc2)C(=O)N[C@H](Cc2ccccc2)C(=O)NC/C=C/CCC/C=C/C3[C@@H]2O[C@]12C (stereo not given in full) | 0.127 | -2 (inactive) | 0.612 (inactive) | 1.3 (inactive) | -0.696 (inactive) | -0.224 | -0.149 | 0.299 | 0.225 | 0.843 | 0.655 (inactive) | -0.19 | 1.75 (inactive) | 0.452 (inactive) | 0.601 (inactive) | 0.794 (inactive) | 0.282 | 0.563 (inactive) | -0.312 (inactive) | 0.875
O=C1O[C@@H](c2ccccc2)[C@@H](c2ccccc2)N2[C@@H](c3ccc(O)cc3)[C@]3(C(=O)Nc4ccccc43)[C@@H](C(=O)N3CCCCCCC3)[C@H]12 | 1.36 | -2.61 (inactive) | -0.279 (inactive) | 0.0384 (inactive) | 0.276 (inactive) | 2.93 | 1.98 | 1.91 | 1.8 | 2.02 | -0.779 (inactive) | 2.88 | 0.571 (inactive) | -0.0476 (inactive) | -1.25 (inactive) | 0.516 (inactive) | -0.274 | 0.915 (inactive) | 0.522 (inactive) | 1.57
